Measurements published in PubChem BioAssay (NCI).
Several values for one entry are separate records, joined by “and”; a condition that tells them apart may be missing. Equal values may be shown once. The panel holds about 83,000 compounds, 20% with a hit somewhere; the sample as a whole holds those more often.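 How to read the values: 0–100, growth inhibition (40 = 60% inhibited); 0, no net growth; -100 to 0, cell death (-40 = 40% of starting cells died; -100 = all dead).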 Activity calls are given as the source filed them. Rule for the calls: active = growth percent below 10; inactive = the rest.

What follows are molecules tested on HOP-62 NSCLC (assay: NCI-60 one-dose screen, 48 h (100 = growth as untreated, 0 = no growth, -100 = all killed)). Details: 10 µM unless noted.

Row | Structure (SMILES) | growth
1 | CN(Cc1ccccc1)c1nc(Cl)c(C2CC(c3ccc(F)cc3)=NN2C=O)s1 (stereo unspecified) | 107% (inactive)
2 | CCOC(=O)c1ccc(Nc2ncnc3c2cnn3-c2cccc(F)c2)cc1 | 93.7% (inactive)
3 | Cc1ccc2nc3ccccc3c(NCc3ccc(Cl)cc3)c2c1 | 65.3% (inactive)
4 | O=S(=O)(Nc1cc(Sc2cccc3cccnc23)c(O)c2ccccc12)c1ccc(F)cc1 | 44.7% (inactive)
5 | CCCCC1COc2cccc3c2N1C=C/C3=C\C(=O)N(C)c1cccc(Cl)c1 (stereo unspecified) | 109% (inactive)
6 | Cc1ccc(-c2nc3nc(-c4ccc(Cl)cc4)nc(N4CCCNCC4)c3o2)cc1 | 97.6% (inactive)
7 | COc1cc(NS(=O)(=O)C(C)C)cc(-c2cc(-c3ccc(N4CCNCC4)cc3)cnc2N)c1 | 103% (inactive)
8 | COCCn1cc(-c2csc(-c3cn(C)c4ccc(F)cc34)n2)c2cccnc21 | 93.2% (inactive)
9 | COc1ccc(NC(=O)Nc2ccccc2CNc2nc(Nc3ccc(OCCN4CCCC4)cc3)ncc2Cl)cc1 | 6.02% (active)
10 | COc1cc(CNC(=O)CCCC/C=C/C(C)C)ccc1O | 89% (inactive) and 104% (inactive)
11 | CC(Sc1ccccc1)C(=O)O (stereo unspecified) | 83.4% (inactive)
12 | Cc1ccc(-c2nc3nc(-c4ccccc4)nc(N4CCCNCC4)c3o2)cc1 | -27.1% (active)
13 | CCCCn1c(C(=O)c2c[nH]c3ccccc23)n[nH]c1=S | 86% (inactive)
14 | O=C1C(=C(O)c2ccccc2)C(=O)c2ccccc21 | 99.5% (inactive)
15 | COc1ccc(-c2c[nH]c(C(=O)O)c2-c2cc(OC)c(OC)c(OC)c2)cc1 | 37.3% (inactive)
16 | O=C(Nc1ccc2ccccc2c1)c1cc2ccccc2cc1O | 98.8% (inactive)
17 | N=C(N)SCc1c2ccccc2c(CSC(=N)N)c2ccccc12 | 55.5% (inactive)
18 | NNCCc1ccccc1 | 104% (inactive) and 103% (inactive)
19 | Brc1ccc(/C=C(/C2=NCCN2)n2ccc3ccccc32)cc1 | 68.3% (inactive)

Row | Structure (SMILES) | growth
20 | C=C(c1ccc(C(=O)O)cc1)c1cc2c(cc1C)C(C)(C)CCC2(C)C | 79.7% (inactive) and 67.3% (inactive)
21 | N=C(N)c1ccc(-c2ccc(-c3ccc(Cl)c(Cl)c3)s2)cc1 | 40.8% (inactive)
22 | C=C(CN1CC=CCC1)[C@@H]1CC[C@]2(COC(C)=O)CC[C@]3(C)[C@H](CC[C@@H]4[C@@]5(C)CC[C@H](O)C(C)(C)[C@@H]5CC[C@]43C)[C@@H]12 | 107% (inactive)
23 | O=[N+]([O-])c1cc(C(F)(F)F)ccc1Sc1ccc(C(F)(F)F)cc1[N+](=O)[O-] | 94.6% (inactive)
24 | CCn1cc(C(=O)NN=C2CCCC2)c(=O)c2ccc(C)nc21 | 93.3% (inactive)
25 | O=C(Nc1ccc(Cl)c(Cl)c1)Nc1ccc(Cl)c(Cl)c1 | -83.4% (active) and 40.8% (inactive)
26 | Cn1c(=O)c2c(nc(Nc3cc(=O)[nH]c(=O)[nH]3)n2Cc2ccccc2)n(C)c1=O | 20.6% (inactive)
27 | CCOC(=O)c1c(-c2ccc(OC)cc2)c(C#N)c2c(C#N)c(N)nn2c1N | 35.8% (inactive)
28 | COc1cc(/C=N/NC(=O)CCN2c3ccccc3Sc3ccccc32)cc(OC)c1OC | 101% (inactive)
29 | O/N=C(/c1ccccc1)c1ccc2c3c(cccc13)CC2 | 93.1% (inactive) and 94.1% (inactive)
30 | COc1cc(-c2nc3occn3c2-c2ccnc(NCCCNS(=O)(=O)c3ccc(O)cc3)n2)ccc1F | 95% (inactive)
31 | CN(C)c1ccc2nc3ccc(=O)cc-3sc2c1 | 35.5% (inactive) and 60.7% (inactive)
32 | ON=C1CCCCCCCC1 | 104% (inactive)
33 | [Cu+].[NH-][C@H]1C[N-]C(=O)[C@H]([C@H]2CCN=C(N)N2)[N-]C(=O)/C(=C\NC(N)=O)[N-]C(=O)[C@H](CNC(=O)C[C@@H](N)CCCN)[N-]C(=O)[C@H](CO)[N-]C1=O | 94.8% (inactive)
34 | CC(C)=CCc1cc(O)c(O)c2oc3cc(O)cc(O)c3c(=O)c12 | 45.9% (inactive)
35 | Cc1ccc(S(=O)(=O)OC[C@@]2(C)CC[C@]3(C)CC[C@]4(C)C(=CC[C@@H]5[C@@]6(C)CCCNC(C)(C)[C@@H]6CC[C@]54C)[C@@H]3C2)cc1 | -82.8% (active)
36 | COc1cc(C=O)ccc1Oc1ccc([N+](=O)[O-])cc1[N+](=O)[O-] | 94.2% (inactive)
37 | COc1cc2ncnc(Nc3ccc(F)c(Cl)c3)c2cc1OCC(=O)N1CCCCC1 | 103% (inactive)
38 | CCN1C(=S)N(CC)C2C1NC(=S)N2/N=C/C=C/c1ccccc1 (stereo unspecified) | 44.4% (inactive)

Each molecule was assayed on NCI-H460 lung in the same assay as above. Details: 10 µM unless noted.

Row | Structure (SMILES) | growth
39 | CN(Cc1ccccc1)c1nc(Cl)c(C2CC(c3ccc(F)cc3)=NN2C=O)s1 (stereo unspecified) | 96.9% (inactive)
40 | CCOC(=O)c1ccc(Nc2ncnc3c2cnn3-c2cccc(F)c2)cc1 | 102% (inactive)
41 | Cc1ccc2nc3ccccc3c(NCc3ccc(Cl)cc3)c2c1 | 29.5% (inactive)
42 | O=S(=O)(Nc1cc(Sc2cccc3cccnc23)c(O)c2ccccc12)c1ccc(F)cc1 | 4.76% (active)
43 | CCCCC1COc2cccc3c2N1C=C/C3=C\C(=O)N(C)c1cccc(Cl)c1 (stereo unspecified) | 105% (inactive)
44 | Cc1ccc(-c2nc3nc(-c4ccc(Cl)cc4)nc(N4CCCNCC4)c3o2)cc1 | -81.6% (active)
45 | COc1cc(NS(=O)(=O)C(C)C)cc(-c2cc(-c3ccc(N4CCNCC4)cc3)cnc2N)c1 | 97.1% (inactive)
46 | COCCn1cc(-c2csc(-c3cn(C)c4ccc(F)cc34)n2)c2cccnc21 | 51.6% (inactive)
47 | COc1ccc(NC(=O)Nc2ccccc2CNc2nc(Nc3ccc(OCCN4CCCC4)cc3)ncc2Cl)cc1 | -70.9% (active)
48 | COc1cc(CNC(=O)CCCC/C=C/C(C)C)ccc1O | 106% (inactive) and 114% (inactive)
49 | CC(Sc1ccccc1)C(=O)O (stereo unspecified) | 111% (inactive)
50 | Cc1ccc(-c2nc3nc(-c4ccccc4)nc(N4CCCNCC4)c3o2)cc1 | -57.7% (active)
51 | CCCCn1c(C(=O)c2c[nH]c3ccccc23)n[nH]c1=S | 98.7% (inactive)
52 | O=C1C(=C(O)c2ccccc2)C(=O)c2ccccc21 | 116% (inactive)
53 | COc1ccc(-c2c[nH]c(C(=O)O)c2-c2cc(OC)c(OC)c(OC)c2)cc1 | 14.4% (inactive)
54 | O=C(Nc1ccc2ccccc2c1)c1cc2ccccc2cc1O | 85.4% (inactive)
55 | N=C(N)SCc1c2ccccc2c(CSC(=N)N)c2ccccc12 | 34.4% (inactive)
56 | NNCCc1ccccc1 | 115% (inactive) and 105% (inactive)
57 | Brc1ccc(/C=C(/C2=NCCN2)n2ccc3ccccc32)cc1 | 76.4% (inactive)

Row | Structure (SMILES) | growth
58 | C=C(c1ccc(C(=O)O)cc1)c1cc2c(cc1C)C(C)(C)CCC2(C)C | 83.4% (inactive) and 79% (inactive)
59 | N=C(N)c1ccc(-c2ccc(-c3ccc(Cl)c(Cl)c3)s2)cc1 | -58.7% (active)
60 | C=C(CN1CC=CCC1)[C@@H]1CC[C@]2(COC(C)=O)CC[C@]3(C)[C@H](CC[C@@H]4[C@@]5(C)CC[C@H](O)C(C)(C)[C@@H]5CC[C@]43C)[C@@H]12 | 96.3% (inactive)
61 | O=[N+]([O-])c1cc(C(F)(F)F)ccc1Sc1ccc(C(F)(F)F)cc1[N+](=O)[O-] | 74.4% (inactive)
62 | CCn1cc(C(=O)NN=C2CCCC2)c(=O)c2ccc(C)nc21 | 92.9% (inactive)
63 | O=C(Nc1ccc(Cl)c(Cl)c1)Nc1ccc(Cl)c(Cl)c1 | -63.6% (active) and 4.34% (active)
64 | Cn1c(=O)c2c(nc(Nc3cc(=O)[nH]c(=O)[nH]3)n2Cc2ccccc2)n(C)c1=O | 2.91% (active)
65 | CCOC(=O)c1c(-c2ccc(OC)cc2)c(C#N)c2c(C#N)c(N)nn2c1N | 9.75% (active)
66 | COc1cc(/C=N/NC(=O)CCN2c3ccccc3Sc3ccccc32)cc(OC)c1OC | 95.8% (inactive)
67 | O/N=C(/c1ccccc1)c1ccc2c3c(cccc13)CC2 | 87.6% (inactive) and 96.7% (inactive)
68 | COc1cc(-c2nc3occn3c2-c2ccnc(NCCCNS(=O)(=O)c3ccc(O)cc3)n2)ccc1F | 102% (inactive)
69 | CN(C)c1ccc2nc3ccc(=O)cc-3sc2c1 | 19% (inactive) and 34.1% (inactive)
70 | ON=C1CCCCCCCC1 | 114% (inactive) and 110% (inactive)
71 | [Cu+].[NH-][C@H]1C[N-]C(=O)[C@H]([C@H]2CCN=C(N)N2)[N-]C(=O)/C(=C\NC(N)=O)[N-]C(=O)[C@H](CNC(=O)C[C@@H](N)CCCN)[N-]C(=O)[C@H](CO)[N-]C1=O | 98.4% (inactive)
72 | CC(C)=CCc1cc(O)c(O)c2oc3cc(O)cc(O)c3c(=O)c12 | 25.1% (inactive)
73 | Cc1ccc(S(=O)(=O)OC[C@@]2(C)CC[C@]3(C)CC[C@]4(C)C(=CC[C@@H]5[C@@]6(C)CCCNC(C)(C)[C@@H]6CC[C@]54C)[C@@H]3C2)cc1 | -74.6% (active)
74 | COc1cc(C=O)ccc1Oc1ccc([N+](=O)[O-])cc1[N+](=O)[O-] | 104% (inactive)
75 | COc1cc2ncnc(Nc3ccc(F)c(Cl)c3)c2cc1OCC(=O)N1CCCCC1 | 95.5% (inactive)
76 | CCN1C(=S)N(CC)C2C1NC(=S)N2/N=C/C=C/c1ccccc1 (stereo unspecified) | 12.4% (inactive)
